Reference: PubChem BioAssay (NCATS)
Inconclusive results are not listed. Activity calls are given as the source filed them. Calls come from the whole dose curve; as a rule, active = well fitted cell-killing curve with a large enough effect; inconclusive = small, poorly fitted or top-dose-only effect, or effect the other way; inactive = no such curve, though single readings can be large or run the other way.

assay: Quantitative High-Throughput drug screen in 47 multiple myeloma cell lines against the NCATS MIPE library collection: Delta47_JCRB cell viability assay (AID 1918925; note: nearly all actives have a fitted effect of over 45% in size); conditions: Delta47 myeloma viability, CellTiter-Glo ATP, 48 h; series mostly up to 45.8 µM
Excerpt: PI: Beverly A. Mock Ph.D.
Laboratory of Cancer Biology and Genetics,
Center for Cancer Research, National Cancer Institute,
National Institute of Health, Bethesda, Maryland
Drug resistance and disease progression are common in multiple myeloma (MM) patients, underscoring the need for new therapeutic combinations. […] We hypothesized that effective combinations would reduce MYC expression and enhance p16 activity. […] These preclinical data identify potentially useful drug combinations for evaluation in drug-resistant MM and reveal potential mechanisms of combined drug sensitivity.
Described herein is the primary MIPE qHTS used to cherrypick compounds. Validated compounds were then further tested for potential synergistic activiy.
[1] Peat TJ, Gaikwad SM, Dubois W, Gyabaah-Kessie N, Zhang S, Gorjifard S, Phyo Z, Andres M, Hughitt VK, Simpson RM, Miller MA, Girvin AT, Taylor A, Williams D, D'Antonio N, Zhang Y, Rajagopalan A, Flietner E, Wilson K, Zhang X, Shinn P, Klumpp-Thomas C, McKnight C, Itkin Z, Chen L, Kazandijian D, Zhang J, Michalowski AM, Simmons JK, Keats J, Thomas CJ, Mock BA. Drug combinations identified by high-throughput screening promote cell cycle transition and upregulate Smad pathways in myeloma. Cancer Lett. 2023 Aug 1;568:216284. doi: 10.1016/j.canlet.2023.216284. Epub 2023 Jun 24. PMID: 37356470; PMCID: PMC10408729.
SEQUENCE No. (e.g., 1, 2, 3, etc.); […] (e.g., Cells, Incubation, Reagent, etc.); VALUE and DESCRIPTION.
1; Cells; 5 uL; white, solid bottom 1536-well Greiner assay plate.
2; Compounds; 23 nL; Kalypsis pin tool (Wako USA) equipped with a 1536-well pin head to transfer to the assay plates.
3; Incubation; 48 hours; 37C incubation.
4; Reagent;5uL; CellTiter Glo (Promega).
5; Detector; 425V; Luminescence; Viewlux PerkinElmer.
NOTES (numbers refer to Sequence numbers above)
1. The cell-based screening methods employed in this study were like those previously published. Briefly, the corresponding myeloma cell lines were screened in 1,536-well plates with 500 cells, 5-uL per well for inhibition of cell viability (assessed by measuring ATP levels with CellTiterGlo).
2. NCATS MIPE 4.0 library of approved and investigational drugs were added using the Kalypsis pin tool. Wells treated with DMSO only for 100% viability and media only wells for 0% viability were used as controls.
3. The assay plates were covered and incubated for 48 hours in a 37C, 5% CO2 incubator with controlled humidity.
4. After 48 hours, CellTilter-GloTM luminescent substrate mix (Promega) reagent was added to the assay plate and plates we incubated for 5 min at room temperature.
5. Signal was measured as median relative luminescence units on a ViewLux (PerkinElmer) multiplate reader.
[1] Heske CM, Davis MI, Baumgart JT, Wilson K, Gormally MV, Chen L, Zhang X, Ceribelli M, Duveau DY, Guha R, Ferrer M, Arnaldez FI, Ji J, Tran HL, Zhang Y, Mendoza A, Helman LJ, Thomas CJ. Matrix Screen Identifies Synergistic Combination of PARP Inhibitors and Nicotinamide Phosphoribosyltransferase (NAMPT) Inhibitors in Ewing Sarcoma. Clin Cancer Res. 2017 Dec 1;23(23):7301-7311. doi: 10.1158/1078-0432.CCR-17-1121. Epub 2017 Sep 12. PMID: 28899971; PMCID: PMC6636827.
Potency is the fitted concentration of half-maximal effect.

For `O=c1c(O)c(-c2ccc(O)c(O)c2)oc2cc(O)ccc12`, which Potency is on record?
The Potency was 11800 nM (active).

For `Cc1cc(O)c2c(c1)C(=O)c1cccc(O)c1C2=O`, which Potency is on record?
Its Potency is “inactive”.

Which Potency does the source give for `CC[C@]12C=CCN3CC[C@@]4(c5cc([C@@]6(C(=O)OC)C[C@H]7C[C@@H](C(C)(F)F)CN(Cc8c6[nH]c6ccccc86)C7)c(OC)cc5N(C)[C@H]4[C@@](O)(C(=O)OC)[C@H]1OC(C)=O)[C@@H]32` here?
Its Potency is 9.3 nM (active).

For `CC(C)(C)c1nc2c3cc[nH]c(=O)c3c3cc(F)ccc3c2[nH]1`, which Potency is on record?
The Potency was 3320 nM (active).

With `O=C(Nc1cccc(Nc2ncc(Br)c(NCCc3cnc[nH]3)n2)c1)N1CCCC1` as the compound, how does the Potency read?
Its Potency is 4180 nM (active).

Which Potency does the source give for `CCc1cc(C(C)=NOCc2ccc(C3CCCCC3)c(C(F)(F)F)c2)ccc1CN1CC(C(=O)O)C1` here?
Its Potency is 20900 nM (active).

Which Potency does the source give for `CCCCCCCCCCCCc1ccc(S(=O)(=O)Nc2nncs2)cc1` here?
Its Potency is 935 nM (active).

Which Potency does the source give for `CC(=O)[C@]1(O)Cc2c(O)c3c(c(O)c2[C@@H](O[C@H]2C[C@H](N)[C@@H](O)[C@H](C)O2)C1)C(=O)c1ccccc1C3=O` here?
The Potency was 105 nM (active).

For `COC1=C2C[C@@H](C)C[C@H](OC)[C@@H](O)[C@@H](C)C=C(C)[C@H](OC(N)=O)[C@@H](OC)C=CC=C(C)C(=O)NC(=CC1=O)C2=O`, which Potency is on record?
The Potency was 132 nM (active).

With `CC(C)c1cc(C(C)C)c(CC(=O)NS(=O)(=O)Oc2c(C(C)C)cccc2C(C)C)c(C(C)C)c1` as the compound, how does the Potency read?
The Potency was “inactive”.

For `Cc1cc(Nc2ncc3c(n2)N(C)C(=O)N(c2cc(NC(=O)c4cccc(C(F)(F)F)c4)ccc2C)C3)n(C)n1`, which Potency is on record?
The Potency was 209 nM (active).

For `O=c1[nH]c(=O)n([C@H]2C[C@@H](O)[C@@H](CO)O2)cc1C=CBr`, which Potency is on record?
Its Potency is “inactive”.

Which Potency does the source give for `Cc1ccccc1C(=O)Nc1ccc(C(=O)N2CCCC(O)c3cc(Cl)ccc32)c(C)c1` (stereo not given) here?
The Potency was “inactive”.

For `CN[C@@H]1C[C@H]2O[C@@](C)([C@H]1OC)n1c3ccccc3c3c4c(c5c6ccccc6n2c5c31)C(=O)N[C@H]4O`, which Potency is on record?
The Potency was 46.9 nM (active).

Which Potency does the source give for `Cn1cc(C[C@@H](N)C(=O)O)c2ccccc21` here?
The Potency was “inactive”.

For `NC(=O)N1CCC(CC(=O)N2CCC([C@H]3c4ncc(Br)cc4CCc4cc(Cl)cc(Br)c43)CC2)CC1`, which Potency is on record?
Its Potency is 8330 nM (active).

With `CNC(=O)c1cccc(-c2ccc3c(N4CCOC[C@H]4C)nc(N4CCOC[C@H]4C)nc3n2)c1` as the compound, how does the Potency read?
The Potency was 29.6 nM (active).

Which Potency does the source give for `O=C(C=Cc1ccc(CN(CCO)CCc2c[nH]c3ccccc23)cc1)NO` here?
Its Potency is 105 nM (active).

Which Potency does the source give for `Cc1cc(-c2nnc3n2CCCCC3)c(C)n1-c1ccccc1` here?
The Potency was “inactive”.

Which Potency does the source give for `O=C(O)[C@H](CC(=O)N1C[C@@H]2CCCC[C@H]2C1)Cc1ccccc1` here?
Its Potency is “inactive”.

For `CO[C@@H]1[C@@H](O)[C@H](O)[C@@H](n2c3c(Cl)cccc3c3c4c(c5c6cccc(Cl)c6[nH]c5c32)C(=O)NC4=O)O[C@@H]1CO`, which Potency is on record?
The Potency was 590 nM (active).

With `C#C[C@]1(O)CC[C@@H]2[C@@H]3CCC4=CC(=O)CC[C@@H]4[C@H]3CC[C@@]21CC` as the compound, how does the Potency read?
Its Potency is “inactive”.

For `Cc1cncc2cccc(S(=O)(=O)N3CCCN(C(=O)CN)C[C@@H]3C)c12`, which Potency is on record?
Its Potency is 23500 nM (active).

With `c1ccc(CNc2nc(NCc3ccccc3)c3ccccc3n2)cc1` as the compound, how does the Potency read?
Its Potency is 7430 nM (active).

With `CCN(C(=O)c1c(O)c2c(Cl)cccc2n(C)c1=O)c1ccccc1` as the compound, how does the Potency read?
The Potency was “inactive”.

With `COc1cccc2c1C(=O)c1c(O)c3c(c(O)c1C2=O)C[C@@](O)(C(=O)CO)C[C@@H]3O[C@H]1C[C@H](N)[C@H](OC2CCCCO2)[C@H](C)O1` (stereo not given in full) as the compound, how does the Potency read?
The Potency was 833 nM (active).

With `N#CNC(=NCCCCCCOc1ccc(Cl)cc1)Nc1ccncc1` as the compound, how does the Potency read?
Its Potency is 18700 nM (active).

With `COc1cc(O)c2c(c1)C1OC1C[C@H](O)[C@H](O)C(=O)C=CC[C@H](C)OC2=O` (stereo not given in full) as the compound, how does the Potency read?
Its Potency is 4180 nM (active).

With `CC1=C(C(=O)Nc2cc3cn[nH]c3cc2F)C(c2ccc(Cl)cc2F)N=C(c2ccnc(Cl)c2)N1` (stereo not given) as the compound, how does the Potency read?
The Potency was 11800 nM (active).

With `C=C1CCC2[C@](C)(CO)C(O)CC[C@]2(C)C1CC=C1C(=O)OCC1O` (stereo not given in full) as the compound, how does the Potency read?
Its Potency is “inactive”.

For `CS[C@H]1SC[C@@H]2C(=O)N(C)[C@H](C(C)C)C(=O)OC[C@H](NC(=O)c3cnc4ccccc4n3)C(=O)N[C@H](C)C(=O)N(C)[C@@H]1C(=O)N(C)[C@H](C(C)C)C(=O)OC[C@H](NC(=O)c1cnc3ccccc3n1)C(=O)N[C@H](C)C(=O)N2C`, which Potency is on record?
Its Potency is 1 nM (active).

Which Potency does the source give for `O=C(Nc1nnc(-c2ccco2)o1)c1cc(-c2ccccc2)nc2ccccc12` here?
Its Potency is 18700 nM (active).

With `CC(C)C[C@H](NC(=O)[C@@H](NC(=O)c1cccc(-c2ccccc2)n1)[C@@H](C)O)B(O)O` as the compound, how does the Potency read?
Its Potency is 16.6 nM (active).

For `CCCNS(=O)(=O)Nc1ncnc(OCCOc2ncc(Br)cn2)c1-c1ccc(Br)cc1`, which Potency is on record?
Its Potency is 2640 nM (active).

Which Potency does the source give for `Cc1cnc(Nc2ccc(CN3CCOCC3)cc2)nc1Nc1cccc(S(=O)(=O)NC(C)(C)C)c1` here?
Its Potency is 1870 nM (active).

For `Nc1nc(N)c2nc(-c3cccc(O)c3)c(-c3cccc(O)c3)nc2n1`, which Potency is on record?
The Potency was 5900 nM (active).

For `O=C(NC1CC1)c1cccc(-c2ccc3c(NC(=O)C4CC4)n[nH]c3c2)c1`, which Potency is on record?
The Potency was 7430 nM (active).

For `COc1ccc(Nc2cc(-c3cnc(N)nc3)nc(N3CCOCC3)n2)cn1`, which Potency is on record?
Its Potency is 1480 nM (active).

Which Potency does the source give for `C=CC(=O)N1CCc2ccc(-n3c(=O)ccc4cnc5ccc(-c6cnn(C)c6)cc5c43)cc21` here?
The Potency was 935 nM (active).

Which Potency does the source give for `OCCNC1CCCc2c1[nH]c1ccc(-c3ccccc3)cc21` (stereo not given) here?
Its Potency is 10500 nM (active).
